Here are results for ten compounds from PubChem BioAssay (NCI).

Test systems include NCI-H23 lung; NCI-H226 lung; NCI-H322M lung; HOP-62 NSCLC; NCI-H460 lung; HOP-92 NSCLC; NCI-H522 lung; A549/ATCC NSCLC; 786-0 renal; COLO 205 colon; DU-145 prostate; K-562 leukemia; MALME-3M melanoma; MDA-MB-231 breast; RXF 393 renal; SF-268 CNS; SF-295 CNS; SF-539 CNS; UACC-257 melanoma; M14 melanoma.
What all share (test): NCI-60 one-dose screen, 48 h (100 = growth as untreated, 0 = no growth, -100 = all killed)
Common to all, as to conditions: 10 µM unless noted

The panel holds about 83,000 compounds, 20% with a hit somewhere; the sample as a whole holds those more often.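 Single-dose data. Exposure time 48 hours. Values below 10 considered active.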 Values without a mark were called inactive. Calls of active or inactive are those of the source.

Consider `Cc1ccc(S(=O)(=O)NCCCNc2nccc(-c3c(-c4cccc(F)c4)nc4occn34)n2)cc1`, for which the growth in the experiment on NCI-H23 lung is 102%; in the experiment with NCI-H226 lung, 67.6%; in the experiment with NCI-H322M lung, 77.9%; in the experiment on HOP-62 NSCLC, 88.5%; in the experiment on NCI-H460 lung it was 75.7%; in the experiment with HOP-92 NSCLC, 82.5%. Moreover, the growth is 71.6% in the experiment with NCI-H522 lung; 53.2% in the experiment on A549/ATCC NSCLC; 73.3% with 786-0 renal; 66% in the experiment on COLO 205 colon; 73.8% with DU-145 prostate; 36.7% in the experiment on K-562 leukemia. Moreover, the growth in the experiment with MALME-3M melanoma was 64.6%; in the experiment with MDA-MB-231 breast, 64%; in the experiment with RXF 393 renal, 77.7%; with SF-268 CNS it was 61.6%; in the experiment on SF-295 CNS, 100%; in the experiment with SF-539 CNS, 95.1%. Besides, the growth in the experiment with UACC-257 melanoma was 91.5%; in the experiment with M14 melanoma, 57%.

With `Cc1ccc(S(=O)(=O)Nc2ccccc2)cc1N`, the growth was 90.8% in the experiment on NCI-H23 lung; 95.6% with NCI-H226 lung; 97% with NCI-H322M lung; 86.2% with HOP-62 NSCLC; 99.5% in the experiment with NCI-H460 lung; 75.2% with HOP-92 NSCLC. For the same compound, the growth in the experiment on NCI-H522 lung is 23.5%; with A549/ATCC NSCLC, 81.3%; in the experiment on 786-0 renal it was 99.8%; with COLO 205 colon, 119%; in the experiment on DU-145 prostate it was 108%; with K-562 leukemia it was 78.3%. For the same compound, the growth with MALME-3M melanoma is 133%; in the experiment with MDA-MB-231 breast, 83.9%; with RXF 393 renal, 94.5%; in the experiment on SF-268 CNS, 94.8%; in the experiment on SF-295 CNS, 119%; in the experiment with SF-539 CNS, 106%. Besides, the growth is 92.3% with UACC-257 melanoma and 96.2% in the experiment on M14 melanoma.

Take `Cc1nn(-c2ccccc2)c(N2CCOCC2)c1-c1nc2ccc([N+](=O)[O-])cc2[nH]1`: the growth in the experiment on NCI-H23 lung was 107%; in the experiment on NCI-H226 lung, 111%; in the experiment on NCI-H322M lung it was 93.2%; in the experiment with HOP-62 NSCLC it was 128%; in the experiment on NCI-H460 lung, 99.5%; in the experiment with HOP-92 NSCLC, 117%. Further, the growth with NCI-H522 lung is 80.5%; with A549/ATCC NSCLC, 94%; with 786-0 renal, 107%; in the experiment with COLO 205 colon, 124%; in the experiment on DU-145 prostate, 98.4%; in the experiment with K-562 leukemia it was 88.4%. Further, the growth in the experiment on MALME-3M melanoma is 105%; in the experiment on MDA-MB-231 breast, 109%; in the experiment with RXF 393 renal, 113%; in the experiment on SF-268 CNS it was 89.7%; with SF-295 CNS, 99.8%; in the experiment with SF-539 CNS, 109%. Also, the growth is 106% with UACC-257 melanoma and 108% in the experiment on M14 melanoma.

As to `COc1cc2c(cc1OCCCCCOc1ccc(-n3c(C)nc4ccccc4c3=O)cc1)N=C[C@@H]1CCCN1C2=O`, the growth in the experiment on NCI-H23 lung was -20.1% (active); in the experiment with NCI-H226 lung it was 2.04% (active); in the experiment with NCI-H322M lung, -31.2% (active); in the experiment with HOP-62 NSCLC, -29% (active); with NCI-H460 lung it was -31.2% (active); in the experiment with HOP-92 NSCLC it was -17.8% (active). Further, the growth with NCI-H522 lung was -33.5% (active); with A549/ATCC NSCLC, 7.25% (active); in the experiment on 786-0 renal, -42.5% (active); with COLO 205 colon, -22.3% (active); in the experiment with DU-145 prostate it was -25.2% (active); in the experiment with K-562 leukemia, -17.5% (active). Further, the growth in the experiment with MALME-3M melanoma was -78.9% (active); in the experiment on MDA-MB-231 breast it was 2.33% (active); in the experiment with RXF 393 renal, -73.9% (active); in the experiment on SF-268 CNS, -5.47% (active); in the experiment on SF-295 CNS, -8.19% (active); in the experiment on SF-539 CNS, -63% (active). The growth is 20% in the experiment on UACC-257 melanoma and -64.3% (active) in the experiment with M14 melanoma.

For the compound `CN(C)CCCNc1nc(-c2cccc(C(Cl)(Cl)Cl)c2)nc(C(Cl)(Cl)Cl)n1`, the growth is 101% with NCI-H23 lung; 109% in the experiment on NCI-H226 lung; 93.7% in the experiment on NCI-H322M lung; 111% with HOP-62 NSCLC; 108% in the experiment with NCI-H460 lung; 53% in the experiment with HOP-92 NSCLC. Also, the growth is 94.9% with NCI-H522 lung; 105% with A549/ATCC NSCLC; 99% with 786-0 renal; 119% in the experiment on COLO 205 colon; 112% in the experiment with DU-145 prostate; 88.2% in the experiment with K-562 leukemia. The growth was 88.9% in the experiment on MALME-3M melanoma; 95.8% with MDA-MB-231 breast; 109% with RXF 393 renal; 106% in the experiment on SF-268 CNS; 94.1% in the experiment on SF-295 CNS; 110% in the experiment on SF-539 CNS. The growth in the experiment on UACC-257 melanoma is 119%; in the experiment with M14 melanoma, 102%.

For `COc1ccc(C(=O)CSc2nccc(Nc3ccc(C(=O)O)cc3)n2)cc1`, the growth in the experiment with NCI-H23 lung is 99.2%; in the experiment with NCI-H226 lung, 92.8%; with NCI-H322M lung it was 106%; with HOP-62 NSCLC, 99.7%; in the experiment on NCI-H460 lung, 103%; in the experiment on HOP-92 NSCLC it was 97.4%. Besides, the growth in the experiment with NCI-H522 lung was 92.9%; with A549/ATCC NSCLC it was 99.7%; in the experiment on 786-0 renal, 103%; with COLO 205 colon, 107%; in the experiment with DU-145 prostate, 107%; with K-562 leukemia, 115%. Further, the growth with MALME-3M melanoma was 93%; with MDA-MB-231 breast, 102%; in the experiment on RXF 393 renal it was 99%; with SF-268 CNS, 96.6%; in the experiment with SF-295 CNS, 104%; in the experiment with SF-539 CNS, 99.9%. The figures for the growth in the experiment with UACC-257 melanoma and in the experiment with M14 melanoma were 96.6% and 92.1%, respectively.

Regarding `CCOC(=O)c1nc2c3ccccc3ccn2c1C(=O)OC`, the growth in the experiment on NCI-H23 lung was 97.2%; in the experiment with NCI-H226 lung, 97.2%; in the experiment with NCI-H322M lung, 95.6%; in the experiment with HOP-62 NSCLC, 95.5%; in the experiment on NCI-H460 lung, 103%; in the experiment on HOP-92 NSCLC it was 103%. Moreover, the growth was 90.6% with NCI-H522 lung; 92.8% with A549/ATCC NSCLC; 93.8% with 786-0 renal; 104% in the experiment on COLO 205 colon; 104% in the experiment on DU-145 prostate; 113% with K-562 leukemia. Besides, the growth was 100% with MALME-3M melanoma; 99.9% with MDA-MB-231 breast; 93.8% in the experiment on RXF 393 renal; 101% with SF-268 CNS; 106% in the experiment with SF-295 CNS; 100% in the experiment with SF-539 CNS. Moreover, the growth was 102% in the experiment on UACC-257 melanoma and 107% with M14 melanoma.

With `CNC(=O)c1cc(Oc2ccc3nc(NC(=O)c4ccc5ncccc5c4)sc3c2)ccn1`, the growth in the experiment on NCI-H23 lung is 92.7%; with NCI-H226 lung, 68.6%; in the experiment with NCI-H322M lung it was 99%; in the experiment with HOP-62 NSCLC, 112%; with NCI-H460 lung it was 98.6%; with HOP-92 NSCLC, 110%. Also, the growth in the experiment with NCI-H522 lung was 54.3%; with A549/ATCC NSCLC, 76.5%; with 786-0 renal, 98.4%; in the experiment with COLO 205 colon, 95.8%; in the experiment on DU-145 prostate, 105%; with K-562 leukemia it was 93.7%. In addition, the growth in the experiment with MALME-3M melanoma is 80.5%; in the experiment with MDA-MB-231 breast it was 98.6%; with RXF 393 renal, 109%; in the experiment on SF-268 CNS it was 97.4%; with SF-295 CNS, 86.9%; with SF-539 CNS, 107%. For the same compound, the growth is 93.1% in the experiment on UACC-257 melanoma and 102% with M14 melanoma.

For `Cc1cnc(N)nc1OCC(C)(C)CNC(=O)c1cccc(-c2ccc(S(=O)(=O)Nc3ccc4c(c3)N(C(=O)C3CC3)CCC4)cc2)c1`, the growth is 48.6% in the experiment on NCI-H23 lung; 59.3% in the experiment on NCI-H226 lung; 84.2% in the experiment on NCI-H322M lung; 59.7% with HOP-62 NSCLC; 53.9% with NCI-H460 lung; 53.5% in the experiment on HOP-92 NSCLC. Also, the growth with NCI-H522 lung was 65.4%; with A549/ATCC NSCLC it was 49.9%; with 786-0 renal, 90.6%; in the experiment with COLO 205 colon, 55.5%; in the experiment with DU-145 prostate, 77.4%; with K-562 leukemia, 34.3%. For the same compound, the growth in the experiment with MALME-3M melanoma is 80.7%; in the experiment on MDA-MB-231 breast it was 68.1%; in the experiment on RXF 393 renal it was 74.6%; in the experiment with SF-268 CNS it was 67.5%; in the experiment with SF-295 CNS, 55.3%; in the experiment with SF-539 CNS, 75.2%. The results for the growth in the experiment on UACC-257 melanoma and in the experiment with M14 melanoma were 46.6% and 96.4%, respectively.

With `CCOC(=O)c1c[nH]n2c(=S)ncnc12`, the growth was 97.4% in the experiment with NCI-H23 lung; 97.4% with NCI-H226 lung; 110% with NCI-H322M lung; 89.8% with HOP-62 NSCLC; 115% in the experiment on NCI-H460 lung; 113% in the experiment with HOP-92 NSCLC. The growth in the experiment with NCI-H522 lung was 96.8%; in the experiment with A549/ATCC NSCLC, 106%; in the experiment on 786-0 renal, 95.8%; in the experiment with COLO 205 colon it was 100%; in the experiment with DU-145 prostate, 108%; in the experiment on K-562 leukemia, 106%. In addition, the growth was 109% in the experiment with MALME-3M melanoma; 109% in the experiment with MDA-MB-231 breast; 113% with RXF 393 renal; 98.5% with SF-268 CNS; 109% with SF-295 CNS; 105% with SF-539 CNS. Further, the growth was 102% with UACC-257 melanoma and 103% in the experiment with M14 melanoma.
